Potency and affinity values are given separately.
Each compound was assayed on Klebsiella pneumoniae. Conditions: Concentration 32 ug.mL-1;; ASSAY_TEST Inhibition of Bacterial Growth; detection method Absorption (OD600); MEDIA CAMHB; plate type 384well; NBS; CORNING #3640; time 18 hr.

Compared with `CCc1nnc2c(=O)n(CC(=O)Nc3cccc(C#N)c3)c3ccccc3n12`, `CC(C)c1nnc2c(=O)n(CC(=O)Nc3ccc4c(c3)OCO4)c3ccccc3n12` is lower in Inhibition: 9.63% for the first, 6.48% for the second.

First: COc1ccc(NC(=O)Cn2nc3c4cc(-c5ccc(C)c(C)c5)nn4ccn3c2=O)cc1
Second: COc1ccc(CNC(=O)Cn2nc3c4cc(-c5ccc(C)c(C)c5)nn4ccn3c2=O)cc1
The Inhibition of the first is higher: 9.06% for the first, 7.73% for the second.

Compared with `Cc1nnc2c(=S)[nH]c3ccccc3n12`, `CC(C)c1nnc2c(=O)n(CC(=O)Nc3cc(Cl)ccc3Cl)c3ccccc3n12` is lower in Inhibition: 21.93% for the first, 7.9% for the second.

Going from `COc1cccc(-n2ccn3c(SCC(=O)c4ccc(OC)c(OC)c4)nnc3c2=O)c1` to `COc1ccc(OC)c(NC(=O)Cn2nc3c4cc(-c5ccc(F)cc5)nn4ccn3c2=O)c1`, the Inhibition falls from 7.59% to 1.37%.

Going from `CCc1ccc(NC(=O)Cn2nc3cc(C)nc(Nc4ccc(F)c(C)c4)n3c2=O)cc1` to `CCOC(=O)c1cccc(NC(=O)Cn2nc3c(Oc4cccc(C)c4C)nccn3c2=O)c1`, the Inhibition falls from 8.35% to -1.37%.

Going from `COc1ccccc1N1CCN(C(=O)Cn2nc3c(Sc4cccc(C)c4)nccn3c2=O)CC1` to `Cc1ccc(-c2cc3c4nn(CC(=O)Nc5ccc(F)cc5Cl)c(=O)n4ccn3n2)cc1`, the Inhibition rises from -0.72% to 2.7%.

Compared with `CCCCN(C)c1ccc2nnc(CCc3nc(-c4cc(OC)cc(OC)c4)no3)n2n1`, `O=S(=O)(c1ccc2nncn2c1)N(Cc1cc(F)cc(F)c1)c1ccccc1` is lower in Inhibition: 6.4% for the first, -3.49% for the second.

— ChEMBL document CHEMBL4513146, “CO-ADD screening of Karazin Kharkiv National University (Ukraine) compounds”
